ChEMBL document CHEMBL1961873, “Compounds: GSK PKIS; Assays: Nanosyn kinase panel” (2012)

What was measured:
[1] = target: CDK3/Cyclin E (Homo sapiens) (UniProt P24864+Q00526); details: at 1 µM;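 also: each figure is a mean percent inhibition of the CDK3/cyclin E complex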
[2] = target: Cyclin-dependent kinase 4 (Homo sapiens) (UniProt P11802); details: at 0.1 µM
[3] = target: Cyclin-dependent kinase 4 (Homo sapiens) (UniProt P11802); details: at 1 µM
[4] = target: Cyclin-dependent kinase 5 (Homo sapiens) (UniProt Q00535); details: at 0.1 µM
[5] = target: Cyclin-dependent kinase 5 (Homo sapiens) (UniProt Q00535); details: at 1 µM
[6] = target: Cyclin-dependent kinase 6 (Homo sapiens) (UniProt Q00534); details: at 0.1 µM
[7] = target: Cyclin-dependent kinase 6 (Homo sapiens) (UniProt Q00534); details: at 1 µM
[8] = target: Dual specificity protein kinase CLK2 (Homo sapiens) (UniProt P49760); details: at 0.1 µM
[9] = target: Dual specificity protein kinase CLK2 (Homo sapiens) (UniProt P49760); details: at 1 µM
[10] = target: Dual specificity protein kinase CLK3 (Homo sapiens) (UniProt P49761); details: at 0.1 µM
[11] = target: Dual specificity protein kinase CLK3 (Homo sapiens) (UniProt P49761); details: at 1 µM
[12] = target: Dual specificity tyrosine-phosphorylation-regulated kinase 1A (Homo sapiens) (UniProt Q13627); details: at 0.1 µM
[13] = target: Dual specificity tyrosine-phosphorylation-regulated kinase 1A (Homo sapiens) (UniProt Q13627); details: at 1 µM
[14] = target: Dual specificity tyrosine-phosphorylation-regulated kinase 1B (Homo sapiens) (UniProt Q9Y463); details: at 0.1 µM
[15] = target: Dual specificity tyrosine-phosphorylation-regulated kinase 1B (Homo sapiens) (UniProt Q9Y463); details: at 1 µM
[16] = target: T1, Dual specificity tyrosine-phosphorylation-regulated kinase 2 (Homo sapiens) (UniProt Q92630); details: at 0.1 µM
T1 sequence (whole entry): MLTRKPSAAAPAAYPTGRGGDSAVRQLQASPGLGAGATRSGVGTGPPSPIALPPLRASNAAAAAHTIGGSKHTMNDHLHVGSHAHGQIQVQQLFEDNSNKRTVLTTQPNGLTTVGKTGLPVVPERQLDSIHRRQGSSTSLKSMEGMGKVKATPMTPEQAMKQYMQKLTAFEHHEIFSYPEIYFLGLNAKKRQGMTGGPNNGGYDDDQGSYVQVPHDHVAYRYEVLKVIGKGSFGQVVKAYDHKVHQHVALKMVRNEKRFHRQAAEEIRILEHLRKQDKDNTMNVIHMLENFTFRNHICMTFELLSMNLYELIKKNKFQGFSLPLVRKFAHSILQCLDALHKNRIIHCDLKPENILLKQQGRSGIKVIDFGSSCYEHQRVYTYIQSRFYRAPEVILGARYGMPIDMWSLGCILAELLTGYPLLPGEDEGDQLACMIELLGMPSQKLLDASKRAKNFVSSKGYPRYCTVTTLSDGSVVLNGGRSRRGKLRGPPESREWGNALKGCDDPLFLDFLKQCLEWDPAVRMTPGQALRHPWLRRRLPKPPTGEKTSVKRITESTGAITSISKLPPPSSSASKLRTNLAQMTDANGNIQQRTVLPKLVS

[17] = target: T1, Dual specificity tyrosine-phosphorylation-regulated kinase 2 (Homo sapiens); details: at 1 µM
[18] = target: Glycogen synthase kinase-3 alpha (Homo sapiens) (UniProt P49840); details: at 0.1 µM
[19] = target: Glycogen synthase kinase-3 alpha (Homo sapiens) (UniProt P49840); details: at 1 µM
[20] = target: Glycogen synthase kinase-3 beta (Homo sapiens) (UniProt P49841); details: at 0.1 µM;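 also: values are mean percent inhibition of GSK3B activity, from the GSK Published Kinase Inhibitor Set (PKIS) screening dataset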
Sequence of Glycogen synthase kinase-3 beta (Homo sapiens) (P49841 whole entry, looked up): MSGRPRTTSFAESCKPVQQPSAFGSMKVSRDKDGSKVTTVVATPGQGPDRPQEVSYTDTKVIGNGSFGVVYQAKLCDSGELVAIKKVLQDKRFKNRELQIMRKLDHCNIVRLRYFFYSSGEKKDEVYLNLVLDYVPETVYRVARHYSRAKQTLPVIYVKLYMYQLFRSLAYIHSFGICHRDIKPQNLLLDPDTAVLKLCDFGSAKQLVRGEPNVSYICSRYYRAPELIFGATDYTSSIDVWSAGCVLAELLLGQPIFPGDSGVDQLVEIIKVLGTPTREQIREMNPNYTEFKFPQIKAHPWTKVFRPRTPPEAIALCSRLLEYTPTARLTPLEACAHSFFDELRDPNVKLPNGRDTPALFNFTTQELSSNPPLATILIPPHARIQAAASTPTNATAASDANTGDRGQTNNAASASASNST

Sequence of Cyclin-dependent kinase 5 (Homo sapiens) (Q00535 whole entry, looked up): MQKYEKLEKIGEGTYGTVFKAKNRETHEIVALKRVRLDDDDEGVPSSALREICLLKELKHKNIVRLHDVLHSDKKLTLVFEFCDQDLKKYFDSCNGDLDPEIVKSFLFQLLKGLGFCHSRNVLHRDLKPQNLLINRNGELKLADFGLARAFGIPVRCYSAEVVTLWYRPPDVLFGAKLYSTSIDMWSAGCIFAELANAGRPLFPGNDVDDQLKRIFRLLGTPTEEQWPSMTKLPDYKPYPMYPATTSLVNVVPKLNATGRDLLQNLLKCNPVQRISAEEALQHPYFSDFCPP
Sequence of Glycogen synthase kinase-3 alpha (Homo sapiens) (P49840 2-483 limits assumed): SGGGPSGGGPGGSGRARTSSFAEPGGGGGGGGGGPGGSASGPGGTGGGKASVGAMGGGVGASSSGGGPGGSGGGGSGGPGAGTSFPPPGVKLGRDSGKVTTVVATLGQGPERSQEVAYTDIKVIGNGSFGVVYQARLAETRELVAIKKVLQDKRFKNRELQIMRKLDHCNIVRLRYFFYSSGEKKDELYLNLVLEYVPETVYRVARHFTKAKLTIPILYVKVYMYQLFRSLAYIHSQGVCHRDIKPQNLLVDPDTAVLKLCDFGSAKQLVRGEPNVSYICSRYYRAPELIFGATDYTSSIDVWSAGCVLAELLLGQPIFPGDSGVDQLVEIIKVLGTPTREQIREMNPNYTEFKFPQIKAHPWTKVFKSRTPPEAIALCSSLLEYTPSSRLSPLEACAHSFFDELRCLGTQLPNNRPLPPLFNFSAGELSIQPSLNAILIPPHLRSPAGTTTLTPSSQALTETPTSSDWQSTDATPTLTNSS
Sequence of Cyclin-dependent kinase 4 (Homo sapiens) (P11802 whole entry): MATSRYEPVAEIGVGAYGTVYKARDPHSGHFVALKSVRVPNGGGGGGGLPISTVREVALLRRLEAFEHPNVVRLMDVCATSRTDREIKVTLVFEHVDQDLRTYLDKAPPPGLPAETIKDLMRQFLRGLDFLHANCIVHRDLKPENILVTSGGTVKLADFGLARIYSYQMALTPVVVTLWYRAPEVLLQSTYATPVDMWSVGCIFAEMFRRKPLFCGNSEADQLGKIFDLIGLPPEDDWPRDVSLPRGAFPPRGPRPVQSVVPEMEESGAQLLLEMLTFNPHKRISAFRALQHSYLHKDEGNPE
Sequence of CDK3/Cyclin E (Homo sapiens) (P24864 whole entry, looked up): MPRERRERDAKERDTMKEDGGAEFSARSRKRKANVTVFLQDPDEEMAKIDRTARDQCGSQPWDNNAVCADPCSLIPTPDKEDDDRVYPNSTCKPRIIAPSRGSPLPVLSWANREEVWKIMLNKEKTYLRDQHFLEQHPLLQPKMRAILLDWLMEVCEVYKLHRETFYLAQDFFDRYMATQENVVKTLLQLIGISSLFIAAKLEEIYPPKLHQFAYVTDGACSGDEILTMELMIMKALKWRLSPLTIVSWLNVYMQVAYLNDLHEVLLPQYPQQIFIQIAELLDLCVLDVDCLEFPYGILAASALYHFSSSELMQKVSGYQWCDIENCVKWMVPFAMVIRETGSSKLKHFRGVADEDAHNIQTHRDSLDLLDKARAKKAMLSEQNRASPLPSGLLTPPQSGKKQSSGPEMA
Sequence of CDK3/Cyclin E (Homo sapiens) (Q00526 whole entry, looked up): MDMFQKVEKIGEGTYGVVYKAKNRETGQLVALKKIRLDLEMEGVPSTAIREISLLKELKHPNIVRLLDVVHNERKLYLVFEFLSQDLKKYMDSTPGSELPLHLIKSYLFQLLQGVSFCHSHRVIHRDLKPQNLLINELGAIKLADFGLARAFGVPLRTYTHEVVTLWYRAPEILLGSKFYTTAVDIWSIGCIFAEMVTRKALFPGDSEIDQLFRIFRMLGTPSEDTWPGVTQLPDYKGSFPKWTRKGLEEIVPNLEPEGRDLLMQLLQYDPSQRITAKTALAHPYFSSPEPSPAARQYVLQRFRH
Sequence of Dual specificity protein kinase CLK2 (Homo sapiens) (P49760 whole entry, looked up): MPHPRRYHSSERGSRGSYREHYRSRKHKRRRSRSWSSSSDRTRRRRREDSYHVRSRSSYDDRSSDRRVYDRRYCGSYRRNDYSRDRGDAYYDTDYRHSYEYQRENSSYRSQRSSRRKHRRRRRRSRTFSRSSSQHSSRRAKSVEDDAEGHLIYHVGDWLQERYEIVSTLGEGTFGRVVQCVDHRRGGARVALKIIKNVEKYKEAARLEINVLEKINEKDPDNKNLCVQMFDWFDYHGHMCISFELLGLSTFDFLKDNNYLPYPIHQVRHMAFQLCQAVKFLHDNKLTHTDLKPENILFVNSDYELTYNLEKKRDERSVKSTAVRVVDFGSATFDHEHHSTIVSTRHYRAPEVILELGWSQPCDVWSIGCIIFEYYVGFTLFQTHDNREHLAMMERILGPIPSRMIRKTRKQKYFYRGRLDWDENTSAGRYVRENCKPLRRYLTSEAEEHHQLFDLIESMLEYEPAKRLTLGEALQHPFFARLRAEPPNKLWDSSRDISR
Sequence of Dual specificity protein kinase CLK3 (Homo sapiens) (P49761 whole entry, looked up): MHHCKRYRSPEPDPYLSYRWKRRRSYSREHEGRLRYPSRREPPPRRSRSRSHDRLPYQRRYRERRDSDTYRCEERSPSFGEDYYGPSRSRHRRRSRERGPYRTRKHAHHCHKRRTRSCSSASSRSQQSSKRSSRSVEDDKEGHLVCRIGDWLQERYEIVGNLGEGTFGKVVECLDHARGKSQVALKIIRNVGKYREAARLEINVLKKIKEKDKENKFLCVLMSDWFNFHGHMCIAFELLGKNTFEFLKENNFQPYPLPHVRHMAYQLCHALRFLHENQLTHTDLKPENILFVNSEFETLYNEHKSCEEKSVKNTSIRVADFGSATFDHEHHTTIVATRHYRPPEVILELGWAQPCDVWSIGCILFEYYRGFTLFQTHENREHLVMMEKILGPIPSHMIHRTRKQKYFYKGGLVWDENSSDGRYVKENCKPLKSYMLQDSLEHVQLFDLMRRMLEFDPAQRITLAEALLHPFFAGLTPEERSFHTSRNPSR
Sequence of Cyclin-dependent kinase 6 (Homo sapiens) (Q00534 whole entry): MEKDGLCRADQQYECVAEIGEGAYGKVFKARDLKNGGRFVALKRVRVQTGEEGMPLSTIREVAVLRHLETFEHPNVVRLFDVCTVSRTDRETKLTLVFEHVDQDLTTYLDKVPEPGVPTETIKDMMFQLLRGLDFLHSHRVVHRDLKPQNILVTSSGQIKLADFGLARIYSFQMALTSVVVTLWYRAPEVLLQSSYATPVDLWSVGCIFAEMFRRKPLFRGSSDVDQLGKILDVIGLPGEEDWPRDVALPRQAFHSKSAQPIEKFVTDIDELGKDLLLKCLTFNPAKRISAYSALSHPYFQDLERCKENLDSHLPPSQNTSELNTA
Sequence of Dual specificity tyrosine-phosphorylation-regulated kinase 1B (Homo sapiens) (Q9Y463 whole entry, looked up): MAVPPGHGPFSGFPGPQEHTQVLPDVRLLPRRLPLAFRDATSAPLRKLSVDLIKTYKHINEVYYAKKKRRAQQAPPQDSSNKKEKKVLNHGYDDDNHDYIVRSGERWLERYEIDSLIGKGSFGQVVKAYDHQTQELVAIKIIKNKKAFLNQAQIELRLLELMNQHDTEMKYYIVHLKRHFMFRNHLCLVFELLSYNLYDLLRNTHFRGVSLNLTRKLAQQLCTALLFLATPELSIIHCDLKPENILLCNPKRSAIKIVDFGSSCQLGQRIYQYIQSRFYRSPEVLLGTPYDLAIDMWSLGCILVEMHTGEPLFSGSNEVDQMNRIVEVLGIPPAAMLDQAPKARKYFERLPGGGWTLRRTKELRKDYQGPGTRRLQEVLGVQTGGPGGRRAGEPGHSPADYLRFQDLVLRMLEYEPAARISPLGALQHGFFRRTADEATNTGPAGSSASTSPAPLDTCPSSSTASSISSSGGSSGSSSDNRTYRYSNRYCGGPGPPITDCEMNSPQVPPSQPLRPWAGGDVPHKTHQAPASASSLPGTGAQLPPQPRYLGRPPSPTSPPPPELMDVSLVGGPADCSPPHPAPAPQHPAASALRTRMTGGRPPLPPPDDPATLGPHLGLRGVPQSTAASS

SMILES | inhibition [1] | inhibition [2] | inhibition [3] | inhibition [4] | inhibition [5] | inhibition [6] | inhibition [7] | inhibition [8] | inhibition [9] | inhibition [10] | inhibition [11] | inhibition [12] | inhibition [13] | inhibition [14] | inhibition [15] | inhibition [16] | inhibition [17] | inhibition [18] | inhibition [19] | inhibition [20]
CCn1c(-c2nonc2N)nc2cncc(C(=O)N3CCNCC3)c21 | 0.54% | 2.78% | 3.57% | 0.79% | 1.06% | -0.98% | 3.06% | 2.04% | 5.8% | 2.42% | 1.12% | 3.49% | 4.33% | 0.28% | -0.73% | 4.35% | 7.99% | 2.98% | 2.61% | 1.93%
COc1cc2ncn(-c3cc(OCc4ccccc4Cl)c(C(N)=O)s3)c2cc1OC | -0.63% | 2.27% | 5.4% | 1.51% | 4.46% | -4.1% | 0.43% | 1.87% | 3.23% | 1.33% | 4.39% | 0.59% | 4.21% | 1.28% | 0.48% | 0.19% | 2.53% | 2.18% | 9.18% | 1.21%
CS(=O)(=O)Nc1ccc(N/C=C2\C(=O)Nc3ccccc32)cc1 | 17.4% | 1.6% | 15% | 6.34% | 39.8% | 12.9% | 59.4% | -0.68% | 3.62% | 0.94% | 1.06% | 0.92% | 10.4% | 3.56% | 13.9% | -1.66% | -0.97% | 7.94% | 19.6% | 6.71%
CNC(=O)c1cncc(/C=C/c2c(Cl)cccc2Cl)c1 | -3.08% | 0.86% | 3.96% | -2.57% | -0.63% | -5.76% | -5.69% | 2.47% | 5.66% | -3.56% | -3.4% | -1.12% | -1.12% | -1.13% | 3.55% | 3.17% | 6.98% | -0.55% | 3.81% | -1.21%
COc1cc2ncn(-c3cc(O[C@H](C)c4ccccc4Cl)c(C(N)=O)s3)c2cc1OC | 5.51% | 2.41% | 3.26% | 0.86% | 1.47% | -0.21% | -0.74% | 3.38% | 5.22% | 2.12% | 7.93% | -0.27% | 3.73% | -0.01% | 0.14% | 2.5% | 5.55% | 5.34% | 19.8% | 5.07%
COc1ccc(-c2coc3ncnc(N)c23)cc1 | 0.08% | 4.16% | 5.78% | 2.66% | 3.84% | – | 3.88% | 3.15% | 3.42% | 1.07% | 1.54% | 3.61% | 19.2% | -0.37% | 5.22% | 3.83% | 4.61% | 2.73% | 3.86% | 0.71%
CC1=C(C(=O)Nc2ccc3[nH]ncc3c2)C(c2ccc(F)cc2)NC(=O)N1 (centres undefined) | -0.84% | 1.79% | 4.05% | 0.41% | 3.23% | -2.46% | 4.38% | -0.24% | 0.68% | 3.34% | 1.47% | 1.78% | 1.58% | -0.22% | 3.29% | 0.94% | 2.08% | -0.66% | -0.33% | -0.1%
COc1ccc(COc2ccc(Cc3cnc(N)nc3N)cc2OC)cc1 | 1.92% | 1.7% | 3.6% | 2.15% | 2.03% | 1.93% | 3.33% | 2.03% | 1.66% | -0.25% | -0.53% | 1.44% | 0.52% | 4% | 2.57% | -0.01% | 0.42% | 1.37% | 0.34% | 0.96%
Fc1cccc(COc2ccc(Nc3ncnc4cc(-c5ccc[nH]5)sc34)cc2Cl)c1 | -1.23% | -1.38% | 1.79% | -2.8% | -0.09% | -9.87% | -4.56% | 0.06% | -0.33% | -2.46% | -1.03% | -2.81% | -0.45% | -3.77% | -3.25% | 1.57% | 1.07% | -2.13% | 2.99% | -2.64%
COc1ccc(-c2ccncc2)cc1C(N)=O | -1.43% | 3.41% | 3.66% | 0.56% | 1.7% | -5.08% | 0.48% | 0.6% | 2.96% | 2.01% | 0.61% | 3.91% | 6.95% | -1.51% | 2.44% | 3.8% | 9.87% | 3% | 4.53% | 2.89%
Nc1ncnc2occ(-c3ccc(NC(=O)Nc4cccc(C(F)(F)F)c4)cc3)c12 | 16.6% | 3.45% | 6.6% | 0.37% | 4.7% | 1.3% | 2.21% | 0.14% | 2.59% | 1.01% | – | 3.42% | 6.79% | -0.28% | 1.94% | 3.2% | 2.85% | 3.15% | 9.54% | 2.89%
CC(C)=Cc1cccc2c1/C(=N/Nc1ccc(S(N)(=O)=O)cc1)C(=O)N2 | 99.1% | 34.3% | 68.9% | 39.7% | 73.3% | 63.6% | 91.4% | 1.69% | 7.38% | -6.71% | 1.83% | -1.42% | 2.34% | 0.57% | 5.61% | 0.58% | 2.29% | 13.8% | 53.5% | 7.42%
CS(=O)(=O)CCNCc1ccc(-c2ccc3ncnc(Nc4ccc(OCc5ccccc5)c(Cl)c4)c3c2)o1 | -1.2% | -0.14% | 4.1% | 2.15% | 3.8% | -5.27% | -2.22% | 2.2% | 1.75% | 0.36% | -0.47% | 2.24% | 1.73% | 1.31% | 2.67% | -0.23% | 1.41% | 1.58% | 4.24% | 2.15%
CS(=O)(=O)CCNCc1ccc(-c2ccc3ncnc(Nc4ccc(OCc5cccc(F)c5)c(C(F)(F)F)c4)c3c2)o1 | -2.95% | 2.52% | 2.44% | 0.38% | 0.07% | – | -2.6% | 0.58% | 0.13% | 1.49% | 0.98% | 2.19% | 1.7% | -1.48% | -1.44% | 2.83% | 3.42% | 1.48% | 0.2% | 0.25%
CCc1cccc(NC(=O)Nc2ccc(Oc3ccc4nc(NC(=O)OC)[nH]c4c3)cc2)c1 | -1.16% | 0.97% | 1.5% | -0.16% | -0.09% | 7.42% | 1.51% | 0.09% | 1.38% | 0.3% | 0.82% | 0.05% | 1.26% | 0.7% | 1.1% | 0.73% | 1.13% | 1.53% | 4.83% | 1.88%
N#Cc1c(NC(=O)c2cccc3ccccc23)sc2c1CCCC2 | -0.77% | 3.82% | 6.92% | 1.3% | 5.67% | – | 4.55% | 1.29% | 0.3% | 0.63% | 1.09% | 1.07% | 4.31% | 0.47% | 1.43% | 1.86% | 2.69% | 5.51% | 6.65% | 3.72%
COC(=O)Nc1nc2cc(Oc3cccc(NC(=O)Nc4cc(C(F)(F)F)ccc4F)c3)ccc2[nH]1 | -1.48% | 1.83% | 2.11% | 0.65% | 1.39% | -5.71% | 1.18% | -0.8% | 1.04% | -0.93% | 0.16% | -0.01% | 2.54% | -0.21% | 1.68% | -0.32% | -0.02% | 1.75% | 7.54% | 0.73%
CS(=O)(=O)CCN(CC#N)Cc1ccc(-c2ccc3ncnc(Nc4ccc(OCc5cccc(F)c5)c(Cl)c4)c3c2)o1 | -2.66% | -2.96% | -1.43% | -3.58% | -2.47% | -5.97% | -4.69% | 1.05% | 0.64% | -3.63% | -4.13% | -2.78% | -0.17% | -4.49% | -3.08% | 0.54% | 0.76% | -1.48% | 0.08% | -2.26%
CCn1c(-c2nonc2N)nc2ccncc21 | -0.78% | 1.15% | 3.35% | 0.45% | 1.71% | – | -1.56% | 3.93% | 3.92% | -0.93% | 0.52% | 0.1% | 2.88% | -0.02% | 0.71% | 1.94% | 2.17% | 0.52% | 7.82% | 0.08%
Cc1nnc(-c2ccc(C)c(-c3ccc(C(=O)Nc4cccc(C#N)c4)cc3)c2)o1 | -0.82% | 0.95% | 0.68% | 0.65% | 1.71% | 1.26% | 3.14% | 1.15% | -0.94% | 0.91% | 1.62% | 0.92% | 3.59% | 0.45% | 1.21% | 1.13% | 1.2% | 2.41% | 4.82% | 2.45%
Cc1cc(O)cc(C)c1/C=C/c1cncc(-c2nn[nH]n2)c1 | -2.12% | -0.96% | 0% | -3.06% | -3.35% | -6.34% | -0.68% | 2.78% | 1.31% | – | -1.62% | 1.17% | 2.98% | -1.94% | -1.27% | 2.24% | 3.95% | -2.04% | 3.03% | -2.15%
